MITF TRPM1 HTS = increases MITF-driven TRPM1 promoter luciferase signal; SK-MEL-5 TRPM1-promoter luciferase, 24 h; % of positive control, neutral wells = 0; activation, % at 12.5 µM; 0.75% of 300,000 active; AID 588334;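 active means mean activation of at least 80% with every replicate also reaching 80%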;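 further: 0% = neutral control wells and 100% = parthenolide positive control wells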
DYRK1A inh = blocks rat Dyrk1A kinase activity; Q63470; inhibition, % at 12.5 µM; ADP-Glo luminescence, NFATc1 peptide; 0.43% of 310,000 active;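 further: plate controls were vehicle with enzyme for no effect and no enzyme for full effect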
Wnt act = activates Wnt/beta-catenin signaling in a reporter cell assay. activation, % at 9.35 µM. 1.2% of 300,000 active. activator, plate reader. AID 743398; in the data active means activation above about 30%, passing the limit was not always enough;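 further: 0% = neutral control wells and 100% = positive control wells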
INS-1E GSIS act = primary screen for activators of insulin secretion dependent on glucose, INS-1E cells, GLuc reporter luminescence | INS-1E GLuc reporter insulin secretion, 2-3 h | activation, % at 16.6 µM | 0.61% of 370,000 active | AID 743287;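 active means lowest replicate activation of at least 40%, so every replicate reaches that level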;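 further: 0% = median of neutral control wells and 100% = median of IBMX positive control wells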
miR-122 sensor = miR-122 inhibition in Huh7 cells. activation (reporter increase), % at 12.5 µM. AID 602342. 0.3% of 340,000 active. Huh7 miR-122 Renilla luciferase sensor, 48 h; neutral wells = 0, positive control = 100;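 active means mean replicate activation score at least 90 and every replicate individually at or above 90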;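 further: higher luciferase means less miR-122 activity so hits act as miR-122 inhibitors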
NSD2 HMT inh = NSD2 (human) methyltransferase inhibition | NSD2 peptide methylation, AlphaScreen, 120 min | inhibition, % at 12.5 µM | AID 743445 | 0.54% of 310,000 active
Dyrk1A artifact = counter-screen for Dyrk1A inhibitors: ADP-Glo luciferase artifacts | AC50, µM (series often up to 12 µM), for inactives: at the highest dose activity change, negative = inhibition | ADP-Glo luciferase artifact assay, no Dyrk1A, luminescence | AID 588348 | 1,300 tested, under 10 active | shares compounds with DYRK1A inh;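 active means fitted half-maximal dose AC50 no more than ten times the top valid tested dose, with luminescence dropping as dose rises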
An asterisk follows results filed as active; / = no result shown; ! = a repeat was not active; [ ] = remark or other dose. Compounds with a hit are over-represented: about 2.4% of the library has one in this group of screens. Unless noted, no stated cut-off is given here; in the data, active means inhibition above about 50%; inactive means the rest.

SMILES | MITF TRPM1 HTS | DYRK1A inh | Wnt act | INS-1E GSIS act | miR-122 sensor | NSD2 HMT inh | Dyrk1A artifact
CN1CCN(C(=O)C[C@@H]2CC[C@H]3[C@@H](COC[C@@H](O)CN3Cc3ccc(Oc4ccccc4)cc3)O2)CC1 | / | / | / | -4.2 | -6.7[16.7 µM] | / | /
COc1cccc(-c2cnc3c(c2)C(=O)N([C@H](C)CO)C[C@@H](C)[C@H](CN(C)C(=O)CN(C)C)O3)c1 | / | / | / | -6.9 | 0.6[16.7 µM] | / | /
Nc1c(C(=O)NCc2ccccc2)nnn1Cc1ccccc1 | 6.6 | 60.3* | -1.2 | 17.1 | 2.5 | / | 10.2%
O=C(OCc1ccccc1Cl)c1cccnc1Cl | 7.8 | / | / | 2.3 | 0.6 | -3.5 | /
NS(=O)(=O)c1ccc(Nc2nc(-c3ccc(O)cc3O)cs2)cc1 | -0.3 | 68.0* | / | / | / | / | 7.4%
CCCCOc1cccc(C(=O)NC(=S)Nc2ccc(Cl)c(C(=O)O)c2)c1 | 1.6 | 66.2* | -0.2 | -5.2 | -0.2 | -1.8 | 10.8%
COC(=O)c1[nH]c2cc(OC)ccc2c1N | -17.2 | 74.5* | / | / | / | 5.7 | 10.5%
COc1cccc(-c2ccc([C@H]3[C@@H](CO)N4C(=O)CN(C(=O)c5cccnc5)C[C@H]34)cc2)c1 | / | / | / | -7.6 | / | / | /
COc1ccc2c3c(n(C)c2c1)[C@H](CO)N(C)CC31CCN(C(=O)c2ccc3c(c2)OCO3)CC1 | / | / | / | 17.0 | / | / | /
O=c1/c(=C/c2ccccn2)sc2n1CN(c1ccccc1)CN=2 | 18.0 | -9.1 | -2.0 | / | 4.8 | -2.8 | /
Cc1nc(N)sc1-c1csc(Nc2ccccc2)n1 | 49.1 | 52.0* | -0.5 | / | 9.7 | 2.8 | 7.6%
O=S(=O)(Nc1c(S(=O)(=O)c2ccccc2)c2nc3ccccc3nc2n1C1CCCCC1)c1ccccc1 | -4.8 | 74.9* | 1.9 | -24.9 | -0.8 | 140.5* | 10.2%
COc1ccccc1-c1sc2ccccc2c1C#Cc1ccc(N(C)C)cc1 | -12.1 | 51.4* | -1.0 | / | 1.5 | / | 8.3%
O=c1[nH]c2ccccc2cc1-c1noc(-c2cccnc2)n1 | / | -2.2 | 4.2 | / | 1.0 | 0.1 | /
Cc1ccnc(NC(=O)c2cccc(S(=O)(=O)N3CCN(c4ccccc4)CC3)c2)c1 | 43.9 | 60.2* | 23.3 | -5.5 | / | -0.5 | 6.0%
COc1cccc(Nc2nc(NCCO)c3ccccc3n2)c1 | 26.0 | 52.3* | / | / | -0.7 | 1.8 | 1.7%
OC(c1cc(C(F)(F)F)nc2c(Cl)cc(Cl)cc12)C1CCCCN1 (centres undefined) | 8.0 | 54.9* | 1.3 | -23.5 | -40.8 | / | 6.8%
Cc1ccc(C(=O)c2coc3ccc(OCC(=O)O)cc23)cc1 | -7.6 | 70.3* | / | 2.1 | 5.1 | 2.6 | 10.4%
COc1ccc(OC)c(C2=Nn3c(nnc3-c3ccco3)SC2)c1 | -14.5 | 74.2* | / | / | 12.8 | -0.3 | 9.2%
C[C@H]1CN([C@@H](C)CO)C(=O)c2cc(NC(=O)Cn3cnnn3)ccc2O[C@@H]1CN(C)C(=O)NC1CCCCC1 | / | / | / | 4.8 | -0.4[16.7 µM] | / | /
CCN(CC)c1ccc(/C=C2\C(=O)c3ccc(C(=O)O)cc3C2=O)cc1 | 40.4 | 60.8* | 16.2 | -34.3 | / | 18.1 | 4.6%
Cc1[nH][nH]c(=O)c1N=Nc1ccccc1Cl | 5.1 | 55.0* | 5.7 | 2.5 | / | 7.6 | 8.0%
COCC#Cc1cnc2c(c1)C(=O)N([C@H](C)CO)C[C@H](C)[C@H](CN(C)C)O2 | / | / | / | 29.8 | 3.0[16.7 µM] | / | /
COC(=O)C(C(C)=O)C1=C/C(=N\S(=O)(=O)c2ccc(C)cc2)c2ccccc2C1=O (centres undefined) | -10.1 | 0.5 | / | / | / | / | /
c1ccc2c(-c3nc(C4CCCCC4)no3)cc(-c3ccncc3)nc2c1 | 12.6 | 71.6* | -0.7 | / | -5.7 | / | 7.6%
SMILES | MITF TRPM1 HTS | DYRK1A inh | Wnt act | INS-1E GSIS act | miR-122 sensor | NSD2 HMT inh | Dyrk1A artifact
O=c1cc(-c2ccco2)oc2c1ccc1ccccc12 | 9.5 | 59.0* | -2.0 | / | 0.4 | -0.6 | 7.3%
c1ccc(-c2nnc3sc(Cc4cccs4)nn23)cc1 | 21.0 | 58.6* | / | / | -1.0 | 0.9 | 10.0%
O=C(O)CSc1ncnc2scc(-c3ccccc3)c12 | 2.9 | 72.9* | -2.1 | 11.4 | 14.0 | -3.1 | 10.9%
CS(=O)(=O)c1ccc(-c2cn3cc(C(=O)O)ccc3n2)cc1 | -37.7 | 76.8* | -0.8 | 15.5 | -3.0 | -2.6 | 7.7%
NC(N)=NC(=O)c1nc(Cl)c(N)nc1N | -5.2 | 64.3*! | 1.2 | 11.8 | 3.3 | / | 9.0%
COc1cccc(/C=N/Nc2ncnc3c2[nH]c2ccc(C)cc23)c1OC | 9.2 | 4.1 | 0.2 | -5.3 | / | -0.6 | /
Cc1c(O)ccc2c(CN(C)Cc3ccccc3)cc(=O)oc12 | 0.7 | 59.2* | 2.1 | 4.6 | 3.8 | 6.2 | 8.4%
Cc1cc(C)n2nc(SCC(=O)Nc3ccccc3)nc2n1 | 0.0 | / | 0.7 | 5.2 | -6.0 | -3.2 | /
O=C(C[C@H]1CC[C@@H]2[C@H](COC[C@@H](O)CN2C(=O)c2cccnc2)O1)Nc1ccc(-c2ccccc2)cc1 | / | / | / | -0.1 | 10.7[16.7 µM] | / | /
O=C1CCCc2c1cc(C(=O)NCCCN1CCOCC1)c(=O)n2-c1ccc(Cl)cc1 | / | 58.0* | -2.7 | -2.8 | -1.5 | / | 11.6%
COc1ccc2c(c1)c(=O)oc1c(C)c(OCc3cc(C(=O)O)oc3C)ccc12 | -11.1 | 51.0* | -10.9 | 3.7 | 1.6 | / | 8.2%
Cc1cc2c(ccc3[nH]onc32)n1 | / | 51.1* | / | / | -5.3 | / | 7.5%
COc1ccc(/C=C2\SC(N3CCCCC3)=NC2=O)cc1 | 22.2 | 67.5* | 8.2 | -2.7 | 8.6 | -3.2 | 12.4%
CCCNC(=O)N1CC2(CN(C(=O)C3CCOCC3)C2)c2c([nH]c3cc(OC)ccc23)[C@@H]1CO | / | / | / | -0.5 | / | / | /
O=C(NCC[C@H]1CC[C@@H](NC(=O)C2CCC2)[C@H](CO)O1)c1ccc(F)cc1 | / | / | / | 17.3 | / | / | /
COC(=O)c1ccc(CN2CC(=O)N3[C@H](CO)[C@H](c4ccc(Br)cc4)[C@H]3C2)cc1 | / | / | / | -19.9 | / | / | /
O=C(NCC(c1cccs1)N1CCOCC1)c1cc(=O)[nH]c2ccccc12 (centres undefined) | -4.8 | 8.3 | 0.2 | 14.9 | -6.2 | -3.6 | /
CN1C(=O)c2cc(NC(=O)Nc3ccccc3Cl)ccc2OC[C@H]2O[C@H](CC(=O)O)CC[C@@H]21 | / | / | / | 11.6 | -33.3[16.7 µM] | / | /
O=C1N/C(=N/S(=O)(=O)Cc2ccccc2)S/C1=C/c1ccc2c(c1)OCO2 | -8.4 | 92.0* | 2.5 | 1.8 | 13.7 | 3.4 | 7.8%
Fc1ccc2cnc(CCO[C@H]3CCCCO3)cc2c1 | 39.2 | 2.1 | 17.0 | -1.3 | 0.4 | / | /
O=S(=O)(NCC[C@@H]1CC[C@H](NS(=O)(=O)c2cccc(Cl)c2)[C@H](CO)O1)c1cccc(F)c1 | / | / | / | -28.0 | / | / | /
c1ccc2c(c1)Nc1ccncc1S2 | -16.3 | 79.1* | -0.1 | / | / | -0.7 | 8.7%
CN1CCN(c2nc3c(c(=O)n(C)c(=O)n3C)n2Cc2ccc(Cl)cc2)CC1 | 1.3 | -4.3 | -1.1 | 14.2 | / | 14.7 | /
COc1ccc(C(=O)COc2ccccc2C(N)=O)cc1 | 33.7 | 7.3 | 4.8 | -7.5 | -2.1 | / | /

Screening results from PubChem BioAssay.
